Reference: PubChem BioAssay AID1851 (National Center for Advancing Translational Sciences (NCATS), 2009)
Among all 16,000 compounds or so, about 5,700 (36%) were called active. Roughly 24% stayed inconclusive and do not appear here. Calls come from the whole dose curve; as a rule, active = well fitted curve in the direction sought with a large enough effect; inconclusive = small, poorly fitted or top-dose-only effect, or effect the other way; inactive = no such curve, though single readings can be large or run the other way. Some of the results follow.

target: Cytochrome P450 1A2 (Homo sapiens) (UniProt P05177); assay: Cytochrome panel assay with activity outcomes; details: recombinant CYP, pro-luciferin dealkylation, luminescence, p450-cyp1a2; series mostly up to 57.1 µM
% is set by controls: 0 for no effect and ±100 for the full control effect.

Sequence of Cytochrome P450 1A2 (Homo sapiens) (P05177 whole entry, looked up): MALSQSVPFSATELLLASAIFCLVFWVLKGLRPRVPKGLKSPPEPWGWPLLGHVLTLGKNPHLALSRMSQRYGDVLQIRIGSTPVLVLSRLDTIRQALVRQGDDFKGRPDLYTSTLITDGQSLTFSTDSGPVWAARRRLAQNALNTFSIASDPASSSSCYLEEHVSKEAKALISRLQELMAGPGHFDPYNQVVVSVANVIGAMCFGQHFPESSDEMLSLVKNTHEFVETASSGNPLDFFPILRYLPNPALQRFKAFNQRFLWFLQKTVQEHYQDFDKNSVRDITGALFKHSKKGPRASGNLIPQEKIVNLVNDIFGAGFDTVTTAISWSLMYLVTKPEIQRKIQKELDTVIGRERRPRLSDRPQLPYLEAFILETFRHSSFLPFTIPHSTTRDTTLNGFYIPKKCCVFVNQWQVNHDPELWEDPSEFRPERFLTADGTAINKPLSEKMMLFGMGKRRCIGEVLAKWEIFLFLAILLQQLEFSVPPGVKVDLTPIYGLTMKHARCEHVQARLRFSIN

AC50, inactive:
COc1ccc(CCNC(=O)CC(NS(=O)(=O)c2ccc(NC(C)=O)cc2)C(C)C)cc1OC (stereo unspecified)
COc1ccc(-c2nnn(Cc3nc(N)nc(N4CCOCC4)n3)n2)cc1OC
O=C(O)c1ccccc1C(=O)Nc1ccc(S(=O)(=O)Nc2nccs2)cc1
CCC[C@@H]1C[C@@]1(CCC)C(NC(=O)c1ccc(-c2ccccc2)cc1)c1cccc(Cl)c1 (stereo partly specified)
O=C(c1ccco1)N1CCC2(CC1)CCN(C(c1ccccc1)c1ccccc1)CC2
CCNc1ncc2nc(-c3ccc(Cl)cc3)c(=O)n(Cc3cccc(OC)c3)c2n1
N#Cc1ccc(CN2CCCC3(CCN(S(=O)(=O)c4ccccc4)CC3)C2)cc1
COc1cc(C(=O)Nc2nc3ccc4nc(C)sc4c3s2)cc(OC)c1OC
CS(=O)(=O)N1CCC2(CC1)CN(Cc1cc(C(F)(F)F)cc(C(F)(F)F)c1)C2
COC(=O)N1CCC2(CCCN(Cc3ccccc3OC)C2)CC1
COC(=O)C1=C(C)C(c2ccc(OC)cc2)NC(=S)N1 (stereo unspecified)
O=C(NOC(=O)c1cc(Br)ccc1Cl)c1cccs1
COc1ccc(-n2c(C)nn(C)c2=O)cc1

AC50, active:
CCC(=O)N(C)/C=C1\Sc2ccccc2C1=O 3.16 µM
O=C(OCc1nnc(-c2ccccc2)o1)c1ccc2c(c1)OCCO2 2.51 µM
NC(=O)/C(=N\OC(=O)c1ccco1)c1nc(-c2ccc(Br)cc2)cs1 0.447 µM
Cc1noc(C)c1-c1nc(Nc2ccncc2)c2ccccc2n1 0.1 µM
Cc1ccc(-c2ccc(/C=N\NC(=O)c3cc4c(ccc5ccccc54)o3)o2)cc1[N+](=O)[O-] 22.4 µM
CCc1ccc(C2=Nn3c(nnc3-c3cccs3)SC2)cc1 3.55 µM
COc1cc(OC)c2nc(C)c3c(c2c1)N(c1ccc(O)cc1)CC3 2.24 µM
CC(Oc1ccc(Cl)cc1Cl)C(=O)/C=C/N(C)C (stereo unspecified) 7.08 µM
Cc1noc(C)c1-c1nccc(N2CCN(C)CC2)n1 2 µM
O=C(CN1CCN(c2ncccn2)CC1)NCCC1=CCCCC1 1.58 µM
Brc1[nH]nc2ccccc12 1.58 µM

activity, negative = inhibition, inactive:
CC1(C)O[C@@H]2C[C@H]3[C@H]4C[C@H](F)C5=CC(=O)C=C[C@@]5(C)[C@@H]4[C@H](O)C[C@]3(C)[C@]2(C(=O)CO)O1 -10.8% [at 25.6 µM]
CC(=O)OC[C@H]1O[C@@H](O/N=C2/[C@H]3O[C@@H]3[C@@H](O)[C@H]3[C@H]2CCn2c(=O)n(-c4ccccc4)c(=O)n23)[C@H](OC(C)=O)[C@@H](OC(C)=O)[C@@H]1OC(C)=O 1.98% [at 11.4 µM]
